About 5,100 (32%) of roughly 16,000 compounds were called active. Inconclusive results (about 25%) are left out. The list shows a part of the results. Unmarked numbers belong to inactive results. The call rests on the fitted dose curve; in most records, active means well fitted curve in the direction sought with a large enough effect; inconclusive means small, poorly fitted or top-dose-only effect, or effect the other way; inactive means no such curve, though single readings can be large or run the other way.
Target: Cytochrome P450 3A4 (Homo sapiens) (UniProt P08684)
Sequence (P08684 whole entry, looked up): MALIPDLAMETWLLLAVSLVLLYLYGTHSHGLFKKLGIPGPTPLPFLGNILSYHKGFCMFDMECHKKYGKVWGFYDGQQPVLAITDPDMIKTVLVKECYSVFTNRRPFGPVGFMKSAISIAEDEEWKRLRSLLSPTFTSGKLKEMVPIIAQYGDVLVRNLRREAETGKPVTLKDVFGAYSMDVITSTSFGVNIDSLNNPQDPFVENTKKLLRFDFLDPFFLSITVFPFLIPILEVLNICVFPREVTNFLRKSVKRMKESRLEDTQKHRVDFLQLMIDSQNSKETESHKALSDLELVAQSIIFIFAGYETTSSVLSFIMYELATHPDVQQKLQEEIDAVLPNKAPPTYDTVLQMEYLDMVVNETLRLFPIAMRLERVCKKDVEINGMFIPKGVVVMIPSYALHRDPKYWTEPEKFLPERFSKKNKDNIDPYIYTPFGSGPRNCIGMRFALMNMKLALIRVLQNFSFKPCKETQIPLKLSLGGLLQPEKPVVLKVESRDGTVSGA
Experiment: Cytochrome panel assay with activity outcomes
Conditions: recombinant CYP, pro-luciferin dealkylation, luminescence, p450-cyp3a4; series mostly up to 57.1 µM; activity, negative = inhibition: at the top concentration
On the % scale 0 is the no-effect control and ±100 the full control effect.

SMILES | activity, negative = inhibition | AC50
C[N+](C)(C)c1nc(N)nc2c1ncn2[C@H]1O[C@@H](CO)[C@@H](O)[C@H]1O | 16.1% [at 11.4 µM] | 
Cc1cccc(C)c1NC(=O)N1CCC(N2CCCCC2)CC1 | -21.5% | 
O=S(=O)(NCc1cccnc1)c1ccc(Cl)nc1 | 5.89% [at 2.29 µM] | 
O=C(C[C@@H](c1ccccc1)N1CCCCC1)c1ccccc1 | -9.31% [at 11.4 µM] | 
COC(=O)[C@@H]1[C@@H](O)[C@]2(O)c3ccccc3O[C@]2(c2ccccc2)[C@H]1c1ccccc1 | -17.3% [at 11.4 µM] | 
Oc1c(CN2CCOCC2)cc(-c2ccccc2)cc1CN1CCOCC1 |  | 15.8 µM (active)
COc1ccc2nc(N3CCCC(C(=O)NCCCN4CCN(C)CC4)C3)sc2c1 (stereo unspecified) |  | inactive
c1cncc(CNc2ccnc(-c3ccc4c(c3)OCO4)n2)c1 |  | 1 µM (active)
Cc1ccc(S(=O)(=O)N[C@H](CN)C(=O)O)cc1 | -20.1% [at 11.4 µM] | 
C[C@@H](c1ccccc1)N1C(=O)[C@@H]2[C@H]3C(=CC[C@H]2C1=O)C(=O)[C@H]1O[C@H]1[C@H]3O | -19.9% [at 11.4 µM] | 
COCCNC(=O)c1onc(CSc2cccc(Cl)c2)c1C(=O)O | -29% | 
CCOC(=O)N/N=C1/C[C@@H](O)[C@@H](O)[C@@H]2[C@@H]3C(=O)N(CC)C(=O)[C@H]3CC[C@@H]12 | -14.4% [at 11.4 µM] | 
O=[N+]([O-])c1ccccc1N/N=C/c1c[nH]c2ccccc12 |  | 25.1 µM (active)
Cc1c(Br)c([N+](=O)[O-])nn1CC(=O)NCc1cccs1 | -4.17% [at 2.29 µM] | 
O=C(c1cccc(F)c1)N1CCC2(CCCN(Cc3ccccc3)C2)CC1 | -24.7% | 
c1ccc(-c2nc3ccccc3o2)nc1 | -18.2% | 
O=C(O)[C@H](Cc1c[nH]c2ccccc12)N1C(=O)c2ccccc2C1=O | -3.21% [at 11.4 µM] | 
Oc1c(C(O)(c2ccccc2)c2ccc3ccccc3c2O)ccc2ccccc12 | -13.3% [at 11.4 µM] | 
Cn1c(=O)c2cn(-c3ccccc3)cc2n(C)c1=O | -2.19% [at 11.4 µM] | 
CN(Cc1cc(C(C)(C)C)cc(Br)c1O)Cc1cc(C(C)(C)C)cc(Br)c1O | -11.7% [at 11.4 µM] | 
COCCNC(=O)c1cn(Cc2c(F)cccc2Cl)nn1 | 3.71% | 
O=C(NCCNS(=O)(=O)c1ccccc1Cl)c1cc(OCC(F)(F)F)ccc1OCC(F)(F)F |  | 25.1 µM (active)
COC(=O)[C@@]1(Cc2ccccc2)[C@H]2c3cc(C(=O)N4CCCC4)n(Cc4ccsc4Br)c3C[C@H]2CN1C(=O)c1ccccc1 |  | 3.98 µM (active)
CC(C)CO/N=C1/C[C@@H](O)[C@@H](O)[C@@H]2[C@@H]3C(=O)N(Cc4ccccc4)C(=O)[C@H]3CC[C@@H]12 | -11.8% [at 11.4 µM] | 
CCOc1cccc(/C(O)=C2/C(=O)C(=O)N(Cc3cccnc3)C2c2ccco2)c1 (stereo unspecified) |  | 12.6 µM (active)
CCn1c(=O)cc(SCC(=O)N2CCN(C(=O)c3ccco3)CC2)c2ccccc21 |  | 7.08 µM (active)

Reference: PubChem BioAssay AID1851 (National Center for Advancing Translational Sciences (NCATS), 2009)
